Activity calls are given as the source filed them. The calls were made as follows: active = hit-call score of the fitted dose curve at least 0.9, where 1 is the maximum; inactive = score below 0.9.

A short description of the first assay: CCTE_Shafer_MEA_acute_cross_correlation_area: CCTE's Neural Acute Assay for Area of Cross Correlation, Shafer Lab (AID 2284024).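 Also: rat primary cortical neuron networks on 48-well MEA at DIV 13 or 15 with 40 min exposure; area under pooled inter-electrode spike cross-correlation near zero lag as percent change from own baseline; curves fitted for loss of cross-correlation area so actives lower synchrony.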 The method in brief: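 Percent change in well-wide cross-correlation area (window around zero lag) between 40 min baseline and 40 min post-compound recordings, 37 C; rat cortical cultures on MEA at DIV 13 or 15, dosed 0.03-40 uM, wells needing >/= 10 active electrodes.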
In the case of `COc1cc(C(=O)NC2CCN(C)CC2)ccc1Nc1ncc2c(n1)N(C1CCCC1)CC(F)(F)C(=O)N2C`, the outcome was inactive.

Consider `CN(C[C@@H](CC[N+]12CCC(C3CCCCC3)(CC1)CC2)c1ccc(Cl)c(Cl)c1)C(=O)c1cc(C(F)(F)F)cc(C(F)(F)F)c1`, for which the result was inactive.

In the case of `O=C(O)c1ccccc1-n1cc(C(=O)O)c(=O)c2cc(Nc3c(F)cc(F)cc3Cl)c(Cl)cc21`, the call was inactive.

On to `CCCCOC(=O)c1ccc(O)cc1`, for which the outcome was inactive.

With `CC(O)CC(C)(C)O` (centres undefined), the compound was classed as inactive.

`CC(=O)N1CCN(c2ccc(OC[C@H]3CO[C@](Cn4ccnc4)(c4ccc(Cl)cc4Cl)O3)cc2)CC1`: the result was inactive.

`CCN(Cc1cccc(S(=O)(=O)O)c1)c1ccc(C(=C2C=CC(=[N+](CC)Cc3cccc(S(=O)(=O)O)c3)C=C2)c2ccccc2S(=O)(=O)[O-])cc1`: the compound was classed as inactive.

A short description of the next assay: CCTE_Shafer_MEA_acute_synchrony_index: CCTE's Neural Acute Assay for Synchrony, Shafer Lab (AID 2284027).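 Also: network synchrony index of spontaneous spiking in primary rat cortical neurons on MEAs; fitted for loss of signal so actives lower synchrony relative to DMSO.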 The method in brief: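 Rat cortical cultures, DIV 13/15; spikes detected at 8x rms noise, 300-5000 Hz band-pass. Compound 0.03-40 uM, ≥3 wells; 40-min pre- and post-exposure recordings, 37 C. Readout: % change in synchrony index; loss-of-signal fit vs DMSO.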
With `COc1cc(C(=O)NC2CCN(C)CC2)ccc1Nc1ncc2c(n1)N(C1CCCC1)CC(F)(F)C(=O)N2C`, the concentration at half-maximal activity (AC50) is 18.6 µM (active).

Consider `CN(C[C@@H](CC[N+]12CCC(C3CCCCC3)(CC1)CC2)c1ccc(Cl)c(Cl)c1)C(=O)c1cc(C(F)(F)F)cc(C(F)(F)F)c1`, for which the AC50 is 8.29 µM (active).

In the case of `O=C(O)c1ccccc1-n1cc(C(=O)O)c(=O)c2cc(Nc3c(F)cc(F)cc3Cl)c(Cl)cc21`, the compound was classed as inactive.

For `CCCCOC(=O)c1ccc(O)cc1`, the compound was called inactive.

`CC(O)CC(C)(C)O` (centres undefined): the compound was called inactive.

Take `CC(=O)N1CCN(c2ccc(OC[C@H]3CO[C@](Cn4ccnc4)(c4ccc(Cl)cc4Cl)O3)cc2)CC1`: the outcome was inactive.

Regarding `CCN(Cc1cccc(S(=O)(=O)O)c1)c1ccc(C(=C2C=CC(=[N+](CC)Cc3cccc(S(=O)(=O)O)c3)C=C2)c2ccccc2S(=O)(=O)[O-])cc1`, the AC50 is 12.9 µM (active).

The values above are taken from PubChem BioAssay (EPA / NIEHS).
